# This is a sample that favours compounds with a hit; in the whole collection about 1.2% have one here.
# GC-A act = GC-A (human) enzyme activation; 370,000 tested, 0.14% active; HEK293 GC-A cells, cGMP TR-FRET, EC30 ANP; 0% at EC30 ANP, 100% saturating ANP; AID 1671463; activation, % at 10 µM; in the data active = activation above about 40%
# TLR9-MyD88 block = blocks human TLR9 binding to MyD88; Q9NR96+Q99836; CHO BLA complementation TLR9-MyD88, CCF4 FRET ratio; inhibition, % at 4.98 µM; 340,000 tested, 0.21% active;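 active = inhibition above the mean over all tested compounds plus 3 SD, cut at about 21% in these data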
# Neddylation inh = blocks human cullin neddylation | TR-FRET cullin neddylation, biochemical | 360,000 tested, 0.58% active | inhibition, % at 25 µM | AID 651699 | P61081+Q13564; in the data active = inhibition above about 36%
# GC-B act = GC-B (human) receptor activation; P20594; AID 1920062; activation, % at 10 µM; 370,000 tested, 0.11% active; HEK293-GC-B cells, CNP EC30, cGMP TR-FRET; 0% at EC30 CNP, 100% saturating CNP;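 active = activation at 10 µM reaching about 35% in either raw or pattern-adjusted values, limit read from the data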
# NOD2 RIPK2 PPI = inhibitors of human NOD2-RIPK2 interaction | O43353 | CHO BLA complementation NOD2-RIPK2, CCF4 ratio | inhibition, % at 4.98 µM | 360,000 tested, 0.38% active | AID 624267; in the data active = inhibition above about 21%
# TLR4-MyD88 BLA = blocks binding of human TLR4 to MyD88. O00206+Q99836. HeLa CL3-4 TLR4/MyD88 BLA complementation, FRET ratio. inhibition, % at 8.4 µM. 200,000 tested, 0.18% active; in the data active = inhibition above about 25%
# Neddyl conf = cullin neddylation inhibition, confirmation; shares compounds with Neddylation inh; TR-FRET cullin neddylation biochemical assay; calls only at 25 µM; 1,800 tested, 13% active; AID 652217; in the data active = inhibition above about 40%;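 note: neddylation substrate is the cullin 1 ring ligase complex with SKP2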
# Hits are given with their value; i = inactive; nt = no result shown; + = active, no number.
SMILES,GC-A act,TLR9-MyD88 block,Neddylation inh,GC-B act,NOD2 RIPK2 PPI,TLR4-MyD88 BLA,Neddyl conf
O=C(COc1ccc2c3c(c(=O)oc2c1)CCCC3)NCCCN1CCOCC1,i,i,41,i,i,nt,i
S=C1NC[C@H](Cc2ccccc2)N1CC1CCN(CCCC2CCCCC2)CC1,i,nt,nt,i,nt,nt,nt
Brc1ccc(C2=CC(c3cccs3)n3ncnc3N2)cc1 (configuration not stated),i,i,i,i,i,i,nt
N#Cc1ccc(C(C(=O)NC2CCCCC2)n2c(=O)c(-c3ccccc3)nc3ccccc32)cc1 (configuration not stated),i,nt,i,i,i,nt,nt
CCOC(=O)CC[C@@H]1CC[C@]2(CCCN(Cc3ccc(OC)cc3)C2)O1,i,nt,nt,i,nt,nt,nt
CC1(C)Cc2c(c(-c3ccco3)nc3sc4c(NCCN5CCOCC5)ncnc4c23)CO1,i,i,51,i,i,i,i
CC(C)(C)C(=O)Cn1ncc(N2CCCC2)c(Br)c1=O,i,i,i,i,i,i,nt
Cc1sc2nc(-c3cccnc3)[nH]c(=O)c2c1-c1ccccc1,i,i,42,i,i,i,i
Cc1ccc(-n2nc(C)c(/C=N/n3c(C)n[nH]c3=S)c2Cl)cc1,i,i,46,i,i,i,i
N#C/C(=C\c1ccc(N2CCOCC2)o1)c1ccccc1,i,i,i,i,i,i,nt
CCN1C(=O)c2cccc3c(S(=O)(=O)NCc4ccco4)ccc1c23,i,i,51,i,i,i,i
O=C(O)c1ccccc1N(c1ccccc1)c1ccccc1,i,nt,i,i,i,nt,nt
CCC1CCCCN1CCCNC(=O)Cn1ncc2c(C)n(Cc3ccccc3Cl)c(C)c2c1=O (configuration not stated),i,i,i,i,i,nt,nt
CCc1ccc(NC(=O)NNC(=O)c2ccc3ccccc3c2O)cc1,i,i,nt,i,i,nt,nt
N#Cc1cc2c(=O)n3ccccc3nc2n(CCCn2ccnc2)c1=N,i,i,46,i,i,i,i
Fc1ccc(Br)cc1C1C=C(c2cccnc2)Nc2ncnn21 (configuration not stated),nt,23.7,nt,nt,49.2,i,nt
Cn1cncc1C#Cc1ccc2cc(C3(O)CCCCC3)oc(=O)c2c1,i,i,i,i,i,nt,nt
CC(=O)Oc1ccccc1Cn1c(C)c(C(=O)NCc2cccc([N+](=O)[O-])c2)sc1=O,i,nt,i,i,i,nt,nt
COc1ccccc1-c1nc(C#N)c(N2CCN(Cc3ccccc3)CC2)o1,i,i,46,i,i,i,nt
COc1cccc([C@@H](NC(=O)C(F)(F)F)[C@@H]2CCCC=C2c2ccccc2)c1,i,nt,nt,i,nt,nt,nt
CC(C)CN1C(=O)c2ccc(NC(=O)C3CC3)cc2C1=O,i,i,41,i,i,nt,i
CCc1ccc(-c2cnc3nc[nH]c(=O)c3n2)cc1,i,i,59,i,i,nt,+
CN1C=CC2=C(C#N)C(N)C(C#N)(C#N)C(c3ccccc3)C2C1 (configuration not stated),i,i,43,i,i,i,i
Cc1cccc(N(C(=O)c2snc(C(N)=O)c2N)C(C(=O)NCC2CCCO2)c2cccs2)c1 (configuration not stated),i,i,44,i,i,i,i
COc1cccc(N(C(=O)c2snc(C(N)=O)c2N)C(C(=O)NCC2CCCO2)c2ccc(F)cc2)c1 (configuration not stated),i,i,44,i,i,nt,i
SMILES,GC-A act,TLR9-MyD88 block,Neddylation inh,GC-B act,NOD2 RIPK2 PPI,TLR4-MyD88 BLA,Neddyl conf
CCn1nc(NC(=O)C(C)C)c2cc3ccc(C)cc3nc21,i,i,39,i,i,nt,i
Clc1ccccc1OCc1nnc(-c2ccccc2Br)o1,i,i,i,i,i,i,nt
CCCC(C(=O)NC(C)(C)C)N(CC1CCCO1)C(=O)c1snc(C(N)=O)c1N (configuration not stated),i,i,i,i,i,i,nt
CCNC(=O)/C(C#N)=C/c1c(N2CCN(c3ccccc3)CC2)nc2ccccn2c1=O,i,i,43,i,i,nt,+
COc1ccccc1-c1nc(C#N)c(N2CCC(Cc3ccccc3)CC2)o1,i,i,nt,i,i,i,nt
Cc1ccc(C)c(N(C(=O)c2snc(C(N)=O)c2N)C(C(=O)NCC2CCCO2)c2cccs2)c1 (configuration not stated),i,i,nt,i,i,i,nt
Cc1ccccc1NC(=O)NNC(=O)c1ccc2ccccc2c1O,i,i,42,i,i,nt,+
O=S(=O)(c1ccc(C(F)(F)F)cc1)N1CCCc2nc(-c3ccc(F)cc3)ccc21,i,nt,nt,i,nt,nt,nt

# Compound activity: PubChem BioAssay, several laboratories
